Data published in PubChem BioAssay (NCI).
Values joined by “and” are separate entries in the source; they are usually repeats but may differ in a detail not shown here. Identical values can stand only once. This is part of a sample that, as a whole, favours compounds with a hit. Of some 83,000 tested, about 20% had one in any assay.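 Each cell line was grown in a 96-well plate and treated with one concentration of compound for 48 hours. Values below 10 were considered active.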 Active and inactive are the calls of the source.

system: TK-10 renal; experiment: NCI-60 one-dose screen, 48 h (100 = growth as untreated, 0 = no growth, -100 = all killed); conditions: 10 µM unless noted

Structure (SMILES) | growth
O=C(CCc1ccc(O)c(O)c1)c1ccc(O)c(O)c1O | 74.7% [100 µM] (inactive) and -88% [100 µM] (active)
O=C1c2ccccc2-c2c1c1ccccc1c(=O)n2CCO | 41.8% [100 µM] (inactive) and 3.35% [100 µM] (active)
N#CC1(C#N)C2CCCCC23OC(=N)C1(C#N)C(c1ccccc1)O3 (configuration not stated) | -29% [100 µM] (active)
CC1=C2NCN(C)N=C2C(C#N)(C#N)C1(C#N)C#N | -7.38% [100 µM] (active) and -90.4% [100 µM] (active)
CCC(C)C1(O)OC2CC3(C)OC(=CC3=O)/C(C)=C\C3OC(=O)C1(C)C32 (configuration not stated) | 41.8% [100 µM] (inactive) and -90.7% [100 µM] (active)
CC(C)C1OC(N)=C(C#N)C1(C#N)C#N (configuration not stated) | 62.1% [100 µM] (inactive) and 24.7% [100 µM] (inactive)
CC(C)=CC(O)C/C(C)=C/CC/C(C)=C/CCC1(C)C(CCCO)/C(=C(/C)C=O)CCC1(C)O (configuration not stated) | 49.7% [100 µM] (inactive) and 9.22% [100 µM] (active)
CC(=N\N=C\c1ccccn1)/C(C)=N/N=C/c1ccccn1 | 108% [100 µM] (inactive) and 118% [100 µM] (inactive)
O=c1c2ccccc2nc(-c2ccccc2)n1/N=C/c1ccccc1[N+](=O)[O-] | 66.7% [100 µM] (inactive) and 0.136% [100 µM] (active)
COc1ccc2c(=O)c(-c3cc4c(cc3OC)OCO4)coc2c1 | 8.9% [100 µM] (active) and 12.1% [100 µM] (inactive)
CCCCCCCCCC(O)CC(=O)c1c(O)cccc1O (configuration not stated) | 4.56% [100 µM] (active) and 1.03% [100 µM] (active)
CC(=N/N=C/c1ccccn1)/C(C)=N/N=C(C)/C(C)=N/N=C(C)/C(C)=N/N=C(C)/C(C)=N\N=C\c1ccccn1 | 99.9% [100 µM] (inactive) and 81.3% [100 µM] (inactive)
